Tau fibril ThT = blocks human tau fibril formation measured by thioflavin T. AID 1460. P10636. actives 2.1% (n = 270,000). Potency, µM (titrated, usually from 57.4 µM), inactives show at the top dose activity, negative = inhibition, most hits filed as inhibitors. recombinant tau K18 P301L, heparin-induced fibrillization, ThT fluorescence; note: potency is the fitted concentration of half-maximal effect; nearly all actives have a fitted effect of over 55% in size
Target sequence (P10636 561-689 P618L limits assumed): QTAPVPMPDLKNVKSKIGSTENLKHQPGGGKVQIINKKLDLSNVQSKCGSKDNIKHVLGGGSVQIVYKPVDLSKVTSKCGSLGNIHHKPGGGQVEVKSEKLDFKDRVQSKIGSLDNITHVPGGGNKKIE
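Heparin-induced (20 uM) aggregation of recombinant human K18 P301L tau, 15 uM unlabeled with 0.24 uM labeled, pH 7 acetate buffer, 6 hr at 37 C with compound. Fibrils quantified by 30 uM ThT fluorescence after 1 hr ambient incubation.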
PNC inhibitor = inhibitors of perinucleolar compartment assembly; PC3M PTB-GFP, PNC prevalence imaging, 16 h; active compounds read low; activity change (PNC), negative = inhibition, % at 10 µM; actives 3.1% (n = 140,000); AID 2417;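 active = readout at or below -70, meaning at least 70% loss of cells showing the perinucleolar compartment, a nuclear body marking cancer cells; inconclusive = readout between -30 and a set limit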;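 note: plate controls were DMSO wells for no effect and camptothecin positive control wells for full effect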
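PC3M cells stably expressing PTB-GFP, 750–1000 cells/well, treated 16 h at 37 °C with compound (23 nl of library stock), in duplicate. After paraformaldehyde fixation and Hoechst stain, imaged at 20x; PNC prevalence scored by image analysis.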
Tau FP inhib = inhibitors of human tau fibril formation | P10636 | K18 P301L tau heparin fibrillization, Alexa594 FP, 6 h | Potency, µM (top dose mostly 57.7 µM), without a hit: at the highest dose activity, negative = inhibition, usual class: inhibitors | actives 0.39% (n = 280,000); note: potency is the fitted concentration of half-maximal effect; nearly all actives have a fitted effect of over 55% in size
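Quantitative HTS format: compounds meet 15 uM recombinant K18 P301L tau and Alexa 594-tau tracer in 100 mM sodium acetate pH 7; 20 uM heparin triggers fibrillization at 37 C over 6 hr; FP gives the signal.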
TexasRed fluor = counter-screen for TRb-SRC2 inhibitors: fluorescence interference; TRb/SRC2 Texas Red total fluorescence interference; Potency, µM (series often up to 106 µM), for inactives: at the highest dose fluorescence change, negative = quenching; actives 0.29% (n = 280,000); AID 1479; active = well fitted curve in either direction with a large enough effect; inconclusive = small, poorly fitted or top-dose-only effect; note: potency is the fitted concentration of half-maximal effect
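Human TRβ ligand-binding domain (0.6 uM) and Texas Red SRC2 peptide (20 nM) in Tris buffer with 1 uM T3 and 5% DMSO were incubated with pinned compound for 5 hr at ambient temperature. Total fluorescence was computed as S + 2P (555/632 nm).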
TRb-SRC2 inh = disrupts binding of human TR beta to SRC2; TRbeta-SRC2 peptide binding, fluorescence polarization; receptor liganded with 1 µM T3; P10828; actives 0.065% (n = 280,000); Potency, µM (highest dose often 106 µM), for the others: top-dose activity change, negative = inhibition, hits mostly inhibitors;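 note: potency is the fitted concentration of half-maximal effect; plate controls were bound peptide for no effect and peptide without receptor for full effect; nearly all actives have a fitted effect of over 50% in size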
Target sequence (P10828 whole entry, looked up): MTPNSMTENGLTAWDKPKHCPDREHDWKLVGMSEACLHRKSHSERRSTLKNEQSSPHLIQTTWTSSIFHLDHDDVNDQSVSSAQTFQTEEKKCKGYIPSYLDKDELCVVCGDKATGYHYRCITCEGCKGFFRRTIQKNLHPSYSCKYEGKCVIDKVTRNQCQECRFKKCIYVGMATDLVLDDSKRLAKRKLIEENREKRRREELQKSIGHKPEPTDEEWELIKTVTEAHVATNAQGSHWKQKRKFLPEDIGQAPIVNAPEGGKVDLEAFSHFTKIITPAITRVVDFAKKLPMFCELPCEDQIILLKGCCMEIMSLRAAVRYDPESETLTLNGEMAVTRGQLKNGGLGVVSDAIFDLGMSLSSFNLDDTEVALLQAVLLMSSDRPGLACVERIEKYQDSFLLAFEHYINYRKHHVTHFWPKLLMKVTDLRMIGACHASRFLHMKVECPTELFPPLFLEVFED
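Fluorescence polarization of 20 nM Texas Red SRC2 peptide with 0.6 uM human TRb ligand-binding domain, in Tris buffer with 1uM T3 and 5% DMSO. Incubated 5 hr ambient; normalized to unbound and bound controls.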
Tau fluor cs = counter-screen for tau fibril formation inhibitors; tau K18 P301L Alexa594 fluorescence, heparin fibrillization; Potency, µM (series often up to 57.7 µM), for the others: at the highest dose activity change, negative = decrease; actives 0.93% (n = 280,000); note: potency is the fitted concentration of half-maximal effect; nearly all actives have a fitted effect of over 55% in size
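Human tau K18 P301L (15 uM unlabeled, 0.24 uM Alexa 594-labeled) in 100 mM sodium acetate pH 7 with 20 uM heparin, 6 hr at 37 C. ThT 30 uM added, 1 hr ambient; Alexa 594 FP and total fluorescence read at 555/632 nm.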
Active calls of the source: *; ? = inconclusive; · = not tested or not shown; [ ] = remark or other dose. This is a sample that favours compounds with a hit; in the whole collection about 4.6% have one here. Unless noted, calls come from the whole dose curve; as a rule, active = well fitted curve in the direction sought with a large enough effect; inconclusive = small, poorly fitted or top-dose-only effect, or another doubt; inactive = no such curve, though single readings can be large; an effect the other way counts as inactive or inconclusive. Unless noted, % is set by controls: 0 for no effect and ±100 for the full control effect.

SMILES	Tau fibril ThT	PNC inhibitor	Tau FP inhib	TexasRed fluor	TRb-SRC2 inh	Tau fluor cs
NC(=O)c1ccc(NC(=O)c2cnc3ccccc3n2)cc1	?	·	-5%	-13%	1%	-26%
CCOc1cc(/C=C/c2ccc3cccc([N+](=O)[O-])c3n2)ccc1O	14µM*	-28	8%	-5%	3%	?
C=CC[n+]1c(-c2ccc(Cl)cc2Cl)csc1Nc1ccc(NC(C)=O)cc1	?	·	?	0%	5%	25µM*[quencher]
CN1CCN(c2ccc(S(=O)(=O)N3CCCCC3)cn2)CC1	-7%	-83*	-1%	3%	-3%	-8%
CCOC(=O)c1cccc(NC(=O)CSc2nc3ccccc3c(=O)n2CC)c1	0%	-94*	-2%	-1%	-3%	-5%
CC(=O)c1ccc(-n2nnnc2SCC(=O)N2CCc3ccccc3C2)cc1	-21%	-82*	-6%	0%	10%	-9%
COc1cccc(C2CC(=O)NC(SC)=C2C#N)c1 (stereo not given)	-11%	10	0%	-1%	-2%	-8%
CC(=O)/C=C/c1ccc2ccccc2n1	?	96	1%	6%	-1%	1%
Cc1ccc(/C(O)=C/C(=O)C(=O)NNC(=O)C(O)(c2ccccc2)c2ccccc2)cc1	5%	21	5%	-1%	-20%	4%
CCC1CC(CSC(=N)N)OC1=O (stereo not given)	-17%	·	-5%	-2%	2%	-15%
O=C(c1ccc2ccccc2n1)N1CCN(c2ccccc2O)CC1	-3%	-96*	8%	1%	-16%	-9%
CCOC(=O)C(Cc1c[nH]c2ccccc12)NC(=O)COc1ccc(Cl)c(C)c1 (stereo not given)	-6%	·	17%	-8%	3%	?
Cc1ccc(S(=O)(=O)/N=C2/NC(=O)/C(=C/c3ccccc3)S2)cc1	-6%	·	16%	2%	-1%	11%
COC(=O)c1[nH]c2ccccc2c1NC(=O)CCN1CCN(C2CCCCC2)CC1	-2%	19	6%	0%	-2%	3%
Cc1ccc(N=Nc2c(C)[nH]n(-c3ccccc3)c2=O)c(C)c1	-18%	·	-4%	-1%	-1%	11%[2.34 µM]
O=C(NC1CCCCCC1)C1c2ccccc2C(=O)N1C1CC1 (stereo not given)	-4%	-3	-6%	-2%	-4%	-8%
C[n+]1ccc(/C=N/Nc2nc(Cl)c(C#N)c(Cl)c2Cl)cc1	13µM*	·	-5%	-7%	3%	11µM*[quencher]
CCOC(=O)c1ccc(NC(=S)N2CCN(CCN=CC3=C(O)CC(C)(C)CC3=O)CC2)cc1	?	·	-24%	-5%	-3%	-5%
CC(C)c1ccc(/C=C(\C#N)c2nc(-c3ccc(O)cc3)cs2)cc1	7.9µM*	·	13µM*	-72%	-18%	8.9µM*[quencher]
Cc1cc(Nc2ccccc2)n(-c2nc3ccccc3[nH]2)n1	?	-27	-14%	-4%	-7%	25µM*[quencher]
COc1c(C)cccc1C(=O)NC(=S)Nc1cccc2nsnc12	25µM*	·	?	0%	3%	-27%
CC(=O)Nc1cnc(NC(=O)c2cccc(F)c2)cc1C	5%	?	5%	-6%	-1%	3%
O=C(COc1ccccc1)Nc1nnc(S(=O)(=O)N2CCCC2)s1	?	·	-14%	-4%	3%	-23%
O=C(N/N=C/c1cc(Cl)cc([N+](=O)[O-])c1O)c1ccccc1NS(=O)(=O)c1cccs1	11µM*	·	9%	-5%	-1%	-28%
CCOC(=O)CSC1=C(C#N)C(c2ccc(C)o2)CC(=O)N1 (stereo not given)	-16%	-85*	-7%	-3%	5%	-9%
SMILES	Tau fibril ThT	PNC inhibitor	Tau FP inhib	TexasRed fluor	TRb-SRC2 inh	Tau fluor cs
O=c1[nH]cnc2c1C(c1ccccc1[N+](=O)[O-])c1c(nc[nH]c1=O)O2	-7%	?	8%	-2%	-5%	-1%
COc1cccc(C2C3=C(N=c4s/c(=C\c5cccc(O)c5)c(=O)n42)c2ccccc2CC3)c1OC (stereo not given)	?	4	22µM*	-24%	6%	?
CCN(CC)CCn1c(OC)cc(=O)[nH]c1=O	-8%	37	-15%	-2%	-19%	8%
O=C(Nc1ccccc1N1CCCCC1)c1ccc(-c2ccc(Cl)cc2)o1	?	-82*	-1%	-3%	-1%	-19%
CCCN(c1ccc(OCC)cc1)S(=O)(=O)c1ccc2c(c1)CCN2C(=O)CCC(=O)O	-6%	56	-2%	1%	2%	0%
COc1cc(C2c3c([nH]c(=O)[nH]c3=O)Nc3ccc4ccccc4c32)cc(OC)c1OC (stereo not given)	-16%	·	1%	-6%	-7%	?
CCOc1ccccc1NC(=O)N1CC(CC)Oc2ccccc21 (stereo not given)	-9%	·	-1%	-3%	-1%	3%
CNc1nc(N/N=C/c2ccc([N+](=O)[O-])cc2)nc(Nc2ccccc2)n1	4µM*	-13	-7%	1%	-2%	16µM*[quencher]
Cc1[nH]c2ccccc2c1/C=N/Nc1cccc(C(=O)O)c1	13µM*	·	-8%	0%	0%	?
O=C(/C=C/c1cccnc1)c1cc(F)ccc1O	-5%	·	14%	-1%	3%	26%
Cc1c(/C=N\NC(=O)C2COc3ccccc3O2)c2ccccc2n1C (stereo not given)	?	-111*	11%	-6%	4%	?
COc1cccc(C(=O)Nc2ccc(NC(C)=O)cc2)c1	-8%	13	4%	-3%	-7%	-4%
CC(C)OCC1CC(CC(=O)Nc2ccc([N+](=O)[O-])cc2)C(=O)O1 (stereo not given)	2%	·	6%	-3%[53 µM]	3%[53 µM]	2%
NNC(=O)c1ccc(Cn2cc(Cl)cn2)o1	-4%	·	1%	-4%	2%	-12%
Cc1ccc(-c2cc(C(=O)N3CCOCC3)c3ccccc3n2)cc1	-17%	-98*	-4%	4%	-2%	-10%
CCCCCCOc1ccc(/C(C)=N/NC2=NCCN2)cc1[N+](=O)[O-]	10%	·	-14%	-3%	5%	?
COc1cc(/C=C2\SC(N)=NC2=O)ccc1OCC(=O)Nc1ccc(C)cc1	?	-19	?	0%	-3%	-22%
Cn1c(N)c(C(=O)COC(=O)CCCc2c[nH]c3ccccc23)c(=O)n(C)c1=O	?	-80*	12%	2%	0%	?
CC(C)(C)C1CCC(=NNc2ccc(S(N)(=O)=O)cc2[N+](=O)[O-])CC1 (stereo not given)	13µM*	-19	11%	-1%	9%	?
